PubChem BioAssay AID651784 (National Center for Advancing Translational Sciences (NCATS), 2012)
Results filed as inconclusive are left out. The source made the active and inactive calls. Calls follow the shape of the dose curve; as a rule, active = well fitted inhibition curve with a large enough effect; inconclusive = small, poorly fitted or top-dose-only effect; inactive = no such curve, though single readings can be large or run the other way.

Assay: Acumen qHTS Assay for Inhibitors of the mTORC1 Signaling Pathway in MEF (Tsc2-/-, p53-/-) Cells: Hit Validation;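 also: phospho-rpS6 Ser235/236 immunofluorescence normalized to propidium iodide cell count; nearly all actives have a fitted effect of over 65% in size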;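 as to activity change, negative = inhibition: cells exposed to compound for 24 hours; plate controls were DMSO for no effect and 7.5 nM rapamycin control for full effect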
Settings: Acumen imaging; activity change, negative = inhibition: at 37.3 µM (top of the series)
Potency is read from the fitted curve at half-maximal effect.

Q: Which Potency does the source give for N=c1n(CCN2CCCCC2)c2ccccc2n1CC(O)COc1ccc(Cl)cc1Cl (stereo unspecified) here?
A: The Potency was 5.21 µM (active).

Q: With Cc1cccc(-n2nnnc2S(C)(=O)=O)c1 as the compound, how does the activity change, negative = inhibition read?
A: The activity change, negative = inhibition was -92%.

Q: With CCCCOc1cccc(C(=O)N2CCN(CCc3ccncc3)CC2)c1 as the compound, how does the activity change, negative = inhibition read?
A: Its activity change, negative = inhibition is 0.726%.

Q: For Cc1ccc(-n2c(=O)c3ccc(C(=O)NCc4ccco4)cc3n(Cc3ccc(Cl)cc3)c2=O)cc1, which Potency is on record?
A: Its Potency is 9.27 µM (active).

Q: With COC(=O)c1ccccc1NC(=O)c1nc(S(=O)(=O)Cc2cccc(C)c2)ncc1Cl as the compound, how does the Potency read?
A: The Potency was 4.14 µM (active).

Q: Which Potency does the source give for CN1CCN(C2(CNC(=O)COc3ccc(C(C)(C)C)cc3)CCCCC2)CC1 here?
A: The Potency was 14.7 µM (active).

Q: Which activity change, negative = inhibition does the source give for COc1ccc2c(c1)CC(C(=O)Nc1cc(Cl)ccc1C)CO2 (stereo unspecified) here?
A: Its activity change, negative = inhibition is -12.5%.

Q: With CC1=Nc2cc(C(=O)NC3CCCC3)ccc2Sc2ccc(Br)cc21 as the compound, how does the activity change, negative = inhibition read?
A: The activity change, negative = inhibition was -107%.

Q: With O=C(c1ccc(CS(=O)c2ccccc2Cl)o1)N1CCN(c2cccc(Cl)c2)CC1 (stereo unspecified) as the compound, how does the Potency read?
A: Its Potency is 0.521 µM (active).

Q: Which activity change, negative = inhibition does the source give for CCCCOC(=O)c1ccc(NC(=O)c2sc3nc(C)cc(C)c3c2N)cc1 here?
A: Its activity change, negative = inhibition is -72%.

Q: Which activity change, negative = inhibition does the source give for COc1cc(Cl)c(C)cc1NC(c1ccccc1)c1nnc(-c2ccccc2Cl)o1 (stereo unspecified) here?
A: The activity change, negative = inhibition was -9.11%.

Q: Which activity change, negative = inhibition does the source give for CCCCNC(=O)CSc1nc2nc(C)c(Cc3ccccc3C)c(C)n2n1 here?
A: The activity change, negative = inhibition was 7.74%.

Q: Which activity change, negative = inhibition does the source give for CCN1CCC(N(Cc2ccc(F)cc2)C(=O)Nc2ccc(C)c(F)c2)CC1 here?
A: The activity change, negative = inhibition was 5.5%.

Q: With CCc1ccc(S(=O)(=O)c2c(C(=O)c3ccc(C)c(C)c3)cnc3ccccc23)cc1 as the compound, how does the activity change, negative = inhibition read?
A: The activity change, negative = inhibition was 5.96%.

Q: With CCOc1ccc(-c2nc(SCC(=O)c3ccccc3)n[nH]2)cc1 as the compound, how does the activity change, negative = inhibition read?
A: The activity change, negative = inhibition was -131%.

Q: For O=C(Cn1c(=O)c2cccn2c2ccccc21)NCc1ccccc1F, which activity change, negative = inhibition is on record?
A: Its activity change, negative = inhibition is 18.1%.
